Assay results as given in publication PMC7862700, “An all-to-all approach to the identification of sequence-specific readers for epigenetic DNA modifications on cytosine”.

Columns and labels:
Assay in all cases: DAPPL (digital affinity profiling via proximity ligation, sequencing); 10 mM Tris-HCl pH 7.5, 50 mM NaCl, 1 mM DTT, 4% glycerol, room temperature, 30 min; GST-TFs on glutathione beads, 16-mer random dsDNA library, 0.1% formaldehyde crosslink after washing; high values mean tight binding
Details in all cases: protein: recombinant; tags: N-terminal GST; dsDNA, one strand shown
[1] = molecular target: T1, ELK1 (Homo sapiens, UniProt P19419 1-428)
T1 sequence: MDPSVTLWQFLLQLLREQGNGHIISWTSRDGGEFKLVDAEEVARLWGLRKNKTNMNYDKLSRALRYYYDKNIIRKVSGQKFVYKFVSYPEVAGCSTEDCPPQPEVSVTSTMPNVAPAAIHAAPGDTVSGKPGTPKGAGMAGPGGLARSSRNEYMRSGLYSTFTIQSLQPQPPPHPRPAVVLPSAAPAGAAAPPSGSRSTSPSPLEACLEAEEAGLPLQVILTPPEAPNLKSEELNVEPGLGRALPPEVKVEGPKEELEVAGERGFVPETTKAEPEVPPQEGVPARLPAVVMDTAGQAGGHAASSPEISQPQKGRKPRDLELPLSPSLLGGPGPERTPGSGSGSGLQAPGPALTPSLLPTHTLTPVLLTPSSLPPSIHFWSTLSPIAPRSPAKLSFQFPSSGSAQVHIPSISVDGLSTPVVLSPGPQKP
Outline: (§1)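 GST fusions of human transcription factors were expressed in yeast and captured with glutathione beads. Once given DNA barcodes and pooled alongside a tag-only sample, they were incubated for 30 min at room temperature with 200 nmole of a random double-stranded 16-mer DNA library in Tris/NaCl/DTT/glycerol buffer, then washed, crosslinked (0.1% formaldehyde), proximity-ligated, PCR-amplified and sequenced on an Illumina NextSeq500. The binding signal of each hexamer is its read frequency for a factor divided by its frequency for the tag-only sample.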

[2] = molecular target: ELF1 (Homo sapiens, UniProt P32519 1-619)
Sequence of ELF1 (P32519 whole entry): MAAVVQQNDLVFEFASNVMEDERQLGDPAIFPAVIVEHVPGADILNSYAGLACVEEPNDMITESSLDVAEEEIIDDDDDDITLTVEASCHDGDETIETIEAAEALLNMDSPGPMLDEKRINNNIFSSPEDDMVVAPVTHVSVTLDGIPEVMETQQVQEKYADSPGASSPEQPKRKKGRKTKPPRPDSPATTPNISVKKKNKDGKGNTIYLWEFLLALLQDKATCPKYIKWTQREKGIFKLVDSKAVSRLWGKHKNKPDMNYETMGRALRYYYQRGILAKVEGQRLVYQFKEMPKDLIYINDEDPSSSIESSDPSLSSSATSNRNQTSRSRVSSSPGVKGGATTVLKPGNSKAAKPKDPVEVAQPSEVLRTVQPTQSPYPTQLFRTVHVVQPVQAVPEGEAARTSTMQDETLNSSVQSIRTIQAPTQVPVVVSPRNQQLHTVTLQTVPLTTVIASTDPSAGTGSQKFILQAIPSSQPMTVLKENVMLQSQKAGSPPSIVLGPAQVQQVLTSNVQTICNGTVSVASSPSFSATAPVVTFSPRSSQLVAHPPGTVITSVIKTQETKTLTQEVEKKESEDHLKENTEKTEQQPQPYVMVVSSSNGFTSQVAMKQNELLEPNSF
Outline: as §1

[3] = molecular target: SPIB (Homo sapiens, UniProt Q01892 1-262)
Sequence of SPIB (Q01892 whole entry): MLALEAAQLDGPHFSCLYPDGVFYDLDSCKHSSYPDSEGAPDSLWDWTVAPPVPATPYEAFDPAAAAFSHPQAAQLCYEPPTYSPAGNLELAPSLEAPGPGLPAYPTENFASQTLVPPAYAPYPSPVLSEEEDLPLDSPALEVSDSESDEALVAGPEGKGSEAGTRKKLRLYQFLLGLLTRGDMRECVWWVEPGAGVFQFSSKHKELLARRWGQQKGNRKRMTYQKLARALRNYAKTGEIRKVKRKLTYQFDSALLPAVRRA
Outline: as §1

[4] = molecular target: T2, ELK3 (Homo sapiens, UniProt P41970 1-407)
T2 sequence: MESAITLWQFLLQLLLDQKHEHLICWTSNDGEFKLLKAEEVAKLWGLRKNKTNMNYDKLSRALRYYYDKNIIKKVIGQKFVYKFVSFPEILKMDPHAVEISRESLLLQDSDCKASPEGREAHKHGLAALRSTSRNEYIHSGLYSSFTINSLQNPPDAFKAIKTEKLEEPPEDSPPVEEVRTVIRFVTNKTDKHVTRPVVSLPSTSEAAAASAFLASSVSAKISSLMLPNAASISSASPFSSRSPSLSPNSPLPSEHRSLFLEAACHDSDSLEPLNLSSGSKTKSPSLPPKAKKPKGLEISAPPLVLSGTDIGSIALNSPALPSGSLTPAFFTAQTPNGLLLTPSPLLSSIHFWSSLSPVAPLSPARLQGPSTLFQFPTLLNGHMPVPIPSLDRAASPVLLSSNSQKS
Outline: as §1

[5] = molecular target: T3, SPIC (Homo sapiens, UniProt Q8N5J4 1-248)
T3 sequence: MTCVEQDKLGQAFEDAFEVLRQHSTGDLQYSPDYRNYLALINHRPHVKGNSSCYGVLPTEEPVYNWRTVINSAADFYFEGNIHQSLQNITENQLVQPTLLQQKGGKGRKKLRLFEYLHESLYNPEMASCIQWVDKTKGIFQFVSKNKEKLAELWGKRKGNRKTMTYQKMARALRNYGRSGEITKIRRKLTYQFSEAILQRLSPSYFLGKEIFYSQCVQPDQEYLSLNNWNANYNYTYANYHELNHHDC
Outline: as §1

[6] = molecular target: ELF4 (Homo sapiens, UniProt Q99607 1-663)
Sequence of ELF4 (Q99607 whole entry): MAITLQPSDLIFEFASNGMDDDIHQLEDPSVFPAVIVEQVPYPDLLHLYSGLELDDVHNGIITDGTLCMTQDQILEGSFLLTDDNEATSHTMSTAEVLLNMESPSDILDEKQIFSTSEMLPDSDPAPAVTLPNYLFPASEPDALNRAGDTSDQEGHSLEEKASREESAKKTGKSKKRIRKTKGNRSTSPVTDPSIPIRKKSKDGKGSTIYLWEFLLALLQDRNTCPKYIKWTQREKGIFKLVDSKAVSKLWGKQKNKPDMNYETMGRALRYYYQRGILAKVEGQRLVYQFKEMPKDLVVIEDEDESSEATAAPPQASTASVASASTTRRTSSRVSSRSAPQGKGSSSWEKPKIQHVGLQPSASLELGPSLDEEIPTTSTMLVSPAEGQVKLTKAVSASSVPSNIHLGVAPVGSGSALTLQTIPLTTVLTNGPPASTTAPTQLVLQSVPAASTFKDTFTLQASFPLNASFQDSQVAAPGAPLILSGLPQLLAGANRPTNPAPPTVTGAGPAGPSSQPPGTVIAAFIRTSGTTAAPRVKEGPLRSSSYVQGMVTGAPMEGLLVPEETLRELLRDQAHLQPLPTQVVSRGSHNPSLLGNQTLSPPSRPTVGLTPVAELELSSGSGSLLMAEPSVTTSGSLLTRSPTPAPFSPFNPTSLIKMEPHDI
Outline: as §1

[7] = molecular target: T4, ELK4 (Homo sapiens, UniProt P28324-2 1-405)
T4 sequence: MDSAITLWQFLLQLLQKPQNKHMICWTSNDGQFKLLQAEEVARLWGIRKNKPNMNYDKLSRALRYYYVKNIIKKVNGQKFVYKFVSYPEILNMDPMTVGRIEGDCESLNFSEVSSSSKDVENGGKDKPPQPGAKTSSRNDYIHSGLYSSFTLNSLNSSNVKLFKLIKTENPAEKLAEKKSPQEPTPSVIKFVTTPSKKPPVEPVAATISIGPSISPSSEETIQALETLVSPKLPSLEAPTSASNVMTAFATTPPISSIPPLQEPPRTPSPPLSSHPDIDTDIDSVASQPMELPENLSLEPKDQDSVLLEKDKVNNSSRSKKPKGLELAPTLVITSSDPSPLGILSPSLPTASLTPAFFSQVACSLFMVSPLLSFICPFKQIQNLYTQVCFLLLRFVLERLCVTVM
Outline: as §1

[8] = molecular target: T5, ELF3 (Homo sapiens, UniProt P78545 1-371)
T5 sequence: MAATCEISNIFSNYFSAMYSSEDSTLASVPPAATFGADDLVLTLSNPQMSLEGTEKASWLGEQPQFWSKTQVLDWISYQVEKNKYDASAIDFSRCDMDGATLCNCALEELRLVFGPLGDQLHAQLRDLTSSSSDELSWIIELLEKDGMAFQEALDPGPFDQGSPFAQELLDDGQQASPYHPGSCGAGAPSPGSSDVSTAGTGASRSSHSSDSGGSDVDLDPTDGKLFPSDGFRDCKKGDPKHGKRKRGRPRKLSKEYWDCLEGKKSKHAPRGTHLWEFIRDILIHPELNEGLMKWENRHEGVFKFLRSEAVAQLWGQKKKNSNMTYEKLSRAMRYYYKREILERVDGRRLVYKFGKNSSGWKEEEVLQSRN
Outline: as §1

[9] = molecular target: T6, ERF (Homo sapiens, UniProt P50548 1-548)
T6 sequence: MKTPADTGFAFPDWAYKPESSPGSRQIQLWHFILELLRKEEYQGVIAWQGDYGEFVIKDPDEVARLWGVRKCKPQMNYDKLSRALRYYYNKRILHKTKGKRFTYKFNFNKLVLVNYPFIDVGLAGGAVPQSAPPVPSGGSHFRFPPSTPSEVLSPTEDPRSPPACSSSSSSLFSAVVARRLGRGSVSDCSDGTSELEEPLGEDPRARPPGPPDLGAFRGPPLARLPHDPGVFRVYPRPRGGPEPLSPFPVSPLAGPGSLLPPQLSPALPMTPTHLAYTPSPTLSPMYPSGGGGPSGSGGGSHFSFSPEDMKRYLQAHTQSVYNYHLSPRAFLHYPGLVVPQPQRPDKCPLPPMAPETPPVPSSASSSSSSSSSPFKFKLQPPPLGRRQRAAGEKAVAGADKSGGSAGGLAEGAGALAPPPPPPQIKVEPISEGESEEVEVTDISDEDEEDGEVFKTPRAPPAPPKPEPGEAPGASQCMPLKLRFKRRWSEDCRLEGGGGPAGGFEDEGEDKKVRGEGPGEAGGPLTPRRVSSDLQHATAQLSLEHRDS
Outline: as §1

[10] = molecular target: T7, ETV3L (Homo sapiens, UniProt Q6ZN32 1-361)
T7 sequence: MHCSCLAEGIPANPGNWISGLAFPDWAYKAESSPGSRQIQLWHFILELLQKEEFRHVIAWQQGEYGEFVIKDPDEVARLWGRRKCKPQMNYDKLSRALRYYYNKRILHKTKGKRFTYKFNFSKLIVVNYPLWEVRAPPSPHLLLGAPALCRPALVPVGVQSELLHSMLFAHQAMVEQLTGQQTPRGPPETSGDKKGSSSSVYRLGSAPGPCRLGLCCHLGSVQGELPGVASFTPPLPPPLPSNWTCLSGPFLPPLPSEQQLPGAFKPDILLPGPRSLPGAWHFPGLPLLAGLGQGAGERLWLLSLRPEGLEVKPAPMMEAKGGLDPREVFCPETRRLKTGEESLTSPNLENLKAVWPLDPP
Outline: as §1

[11] = molecular target: T8, ETS2 (Homo sapiens, UniProt P15036 1-469)
T8 sequence: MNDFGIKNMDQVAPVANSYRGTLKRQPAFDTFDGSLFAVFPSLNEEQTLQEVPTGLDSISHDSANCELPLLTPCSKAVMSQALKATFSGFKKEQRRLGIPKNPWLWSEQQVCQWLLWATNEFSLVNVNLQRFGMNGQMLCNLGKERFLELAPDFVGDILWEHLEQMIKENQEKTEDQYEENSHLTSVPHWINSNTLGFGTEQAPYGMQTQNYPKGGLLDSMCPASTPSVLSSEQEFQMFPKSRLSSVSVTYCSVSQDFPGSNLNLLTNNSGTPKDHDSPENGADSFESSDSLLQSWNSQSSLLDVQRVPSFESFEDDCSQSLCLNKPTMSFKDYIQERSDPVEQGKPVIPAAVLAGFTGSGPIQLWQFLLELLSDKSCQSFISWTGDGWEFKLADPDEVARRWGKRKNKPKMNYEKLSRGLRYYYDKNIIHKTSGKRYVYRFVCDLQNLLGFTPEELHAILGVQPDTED
Outline: as §1

[12] = molecular target: T9, SPDEF (Homo sapiens, UniProt O95238 1-335)
T9 sequence: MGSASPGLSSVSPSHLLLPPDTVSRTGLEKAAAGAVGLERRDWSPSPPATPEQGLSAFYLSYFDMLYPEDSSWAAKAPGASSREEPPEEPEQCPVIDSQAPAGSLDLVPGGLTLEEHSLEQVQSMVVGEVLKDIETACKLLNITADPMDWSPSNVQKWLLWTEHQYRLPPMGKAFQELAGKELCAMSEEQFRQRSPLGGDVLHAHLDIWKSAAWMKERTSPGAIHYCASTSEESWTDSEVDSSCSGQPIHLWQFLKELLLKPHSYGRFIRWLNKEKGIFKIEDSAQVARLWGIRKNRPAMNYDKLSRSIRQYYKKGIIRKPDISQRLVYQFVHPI
Outline: as §1

[13] = molecular target: T10, ETV7 (Homo sapiens, UniProt Q9Y603 1-341)
T10 sequence: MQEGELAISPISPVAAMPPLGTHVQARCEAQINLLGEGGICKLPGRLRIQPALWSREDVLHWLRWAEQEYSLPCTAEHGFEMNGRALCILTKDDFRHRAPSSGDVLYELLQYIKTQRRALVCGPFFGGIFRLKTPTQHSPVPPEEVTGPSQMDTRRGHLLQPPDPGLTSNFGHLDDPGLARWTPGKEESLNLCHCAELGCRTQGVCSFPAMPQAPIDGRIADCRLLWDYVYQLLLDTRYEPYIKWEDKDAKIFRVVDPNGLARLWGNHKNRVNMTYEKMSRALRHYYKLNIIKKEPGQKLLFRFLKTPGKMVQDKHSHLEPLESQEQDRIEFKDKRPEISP
Outline: as §1

[14] = molecular target: T11, ETV3 (Homo sapiens, UniProt P41162-2 1-143)
T11 sequence: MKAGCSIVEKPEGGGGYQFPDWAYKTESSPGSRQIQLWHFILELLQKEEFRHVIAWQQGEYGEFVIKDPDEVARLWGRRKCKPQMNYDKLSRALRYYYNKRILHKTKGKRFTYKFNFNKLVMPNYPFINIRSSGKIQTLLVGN
Outline: as §1

GATCTA
binding signal [1]: 1.12 fold enrichment (6-mer frequency, TF over GST control) | binding signal [2]: 1.03 fold enrichment (6-mer frequency, TF over GST control) | binding signal [3]: 1.06 fold enrichment (6-mer frequency, TF over GST control) | binding signal [4]: 1.12 fold enrichment (6-mer frequency, TF over GST control) | binding signal [5]: 1.01 fold enrichment (6-mer frequency, TF over GST control) | binding signal [6]: 1.04 fold enrichment (6-mer frequency, TF over GST control) | binding signal [7]: 1.05 fold enrichment (6-mer frequency, TF over GST control) | binding signal [8]: 1.07 fold enrichment (6-mer frequency, TF over GST control) | binding signal [9]: 1.04 fold enrichment (6-mer frequency, TF over GST control) | binding signal [10]: 1.03 fold enrichment (6-mer frequency, TF over GST control) | binding signal [11]: 1.04 fold enrichment (6-mer frequency, TF over GST control) | binding signal [12]: 1.1 fold enrichment (6-mer frequency, TF over GST control) | binding signal [13]: 1.1 fold enrichment (6-mer frequency, TF over GST control) | binding signal [14]: 1.04 fold enrichment (6-mer frequency, TF over GST control)
